# Measurements: PubChem BioAssay (EPA / NIEHS)
# Where “and” joins values, the source holds several entries; their conditions need not be identical. Equal values may be shown once. Results filed as inconclusive are left out. Some structures have more than one record in an assay (separate samples or runs), and their calls can disagree. Calls of active or inactive are those of the source. How the source made its calls, unless noted: active means hit-call score of the fitted dose curve at least 0.9, where 1 is the maximum; inactive means score below 0.9.
# Experiments:
# [1] = biological target: Retinoic acid receptor RXR-alpha (Homo sapiens) (UniProt P19793); experiment: ATG_RXRa_TRANS: Attagene TRANS-FACTORIAL HepG2 Assay for human Retinoid X Receptor alpha (RXRa) (AID 2283012; active means hit-call score of the fitted dose curve at least 0.9, where 1 is the maximum)
# In short: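 TRANS format reporting activity of exogenous RXRa-Gal4 chimera in transiently transfected HepG2, 24 h exposure. Reporter transcripts quantified by RT-PCR with capillary electrophoresis, with gain of signal scored relative to DMSO.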
# [2] = biological target: human Retinoid X Receptor beta (RXRb), RXRB (gene 6257) (UniProt P28702); experiment: ATG_RXRb_TRANS: Attagene TRANS-FACTORIAL HepG2 Assay for human Retinoid X Receptor beta (RXRb) (AID 2283013; active means hit-call score of the fitted dose curve at least 0.9, where 1 is the maximum)
# In short: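 Readout is reporter transcript induction after 24 h dosing. It is measured by RT-PCR of total RNA followed by fluorescent capillary electrophoresis. HepG2 liver cells carry transfected multiple reporter units driven by an exogenous RXRb-Gal4 fusion; activity is relative to DMSO.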
# [3] = biological target: human Thyroid Receptor alpha (THRa1), THRA (gene 7067) (UniProt P10827); experiment: ATG_THRa1_TRANS: Attagene TRANS-FACTORIAL HepG2 Assay for human Thyroid Receptor alpha (THRa1) (AID 2283014; active means hit-call score of the fitted dose curve at least 0.9, where 1 is the maximum)
# In short: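 HepG2 cells transiently transfected with multiplexed GAL4-UAS reporter units for exogenous chimeric THRa1-Gal4; reporter mRNA measured 24 h after dosing by RT-PCR, 6-FAM labelling, HpaI digestion and capillary electrophoresis. Gain-of-signal fitted versus DMSO baseline.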
# [4] = read-out: E-selectin (Homo sapiens) (UniProt P16581); experiment: BSK_3C_Eselectin: BioMAP Diversity Plus: 3C Assay for Eselectin Biomarker Activity (AID 2283015); conditions: primary human endothelial cells (HUVEC); actives raise or lower the signal;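 on outcome: cell surface E-selectin protein quantified by ELISA 24 h after dosing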
# In short: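 Primary human umbilical vein endothelial cells (3C system) were dosed with chemical and cell-surface E-selectin measured by ELISA 24 h later. Bidirectional curve fitting used DMSO as negative control and baseline.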
# [5] = read-out: Interleukin-1 alpha (IL1a), IL1A (gene 3552); experiment: BSK_BE3C_IL1a: BioMAP Diversity Plus: BE3C Assay for Interleukin-1 alpha (IL1a) Biomarker Activity (AID 2283016); conditions: primary human bronchial epithelial cells; actives raise or lower the signal
# In short: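 IL-1a measured by ELISA after 24 h treatment of human primary bronchial epithelial cells, with gain or loss of signal fitted versus DMSO. Parallel cultures stained with SRB gauge overt cytotoxicity.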
# [6] = read-out: Monocyte Chemoattractant Protein-1 (MCP1), CCL2 (gene 6347); experiment: BSK_3C_MCP1: BioMAP Diversity Plus: 3C Assay for Monocyte Chemoattractant Protein-1 (MCP1) Biomarker Activity (AID 2283017); conditions: primary human endothelial cells (HUVEC); actives raise or lower the signal
# In short: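 Primary human umbilical vein endothelial cells (3C system) were exposed to test chemical for 24 h, after which MCP-1 was quantified by ELISA. Activity was fitted bidirectionally against DMSO as negative control and baseline.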
# [7] = read-out: Monocyte Chemoattractant Protein-1 (MCP1), CCL2 (gene 6347); experiment: BSK_4H_MCP1: BioMAP Diversity Plus: 4H Assay for Monocyte Chemoattractant Protein-1 (MCP1) Biomarker Activity (AID 2283018); conditions: primary human endothelial cells (HUVEC); actives raise or lower the signal
# In short: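 ELISA of MCP-1 (CCL2) 24 h after chemical dosing of HUVEC in the BioMAP 4H system. Gain or loss versus DMSO fitted; parallel SRB staining (560 nm) tracked overt cytotoxicity.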
# [8] = read-out: Human Leukocyte Antigen - DR isotype (HLADR), HLA-DRA (gene 3122); experiment: BSK_3C_HLADR: BioMAP Diversity Plus: 3C Assay for Human Leukocyte Antigen - DR isotype (HLADR) Biomarker Activity (AID 2283019); conditions: primary human endothelial cells (HUVEC); actives raise or lower the signal;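 on outcome: ELISA of cell-surface HLA-DR on HUVEC 24 h after dosing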
# In short: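 Primary human umbilical vein endothelial cells (3C system) were dosed with compound and cell-surface HLA-DR was quantified by ELISA at 24 h. Activity was fitted bidirectionally against DMSO as negative control and baseline.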
# [9] = read-out: Interleukin-8 (IL8), CXCL8 (gene 3576); experiment: BSK_3C_IL8: BioMAP Diversity Plus: 3C Assay for Interleukin-8 (IL8) Biomarker Activity (AID 2283020); conditions: primary human endothelial cells (HUVEC); actives raise or lower the signal
# In short: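 IL-8 was measured by ELISA in HUVEC cultures 24 h after chemical dosing, with gain or loss of signal fitted relative to DMSO. Parallel SRB total-protein staining tracked overt cytotoxicity.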
# Sequence of Retinoic acid receptor RXR-alpha (Homo sapiens) (P19793 whole entry, looked up, the tested form may be a part): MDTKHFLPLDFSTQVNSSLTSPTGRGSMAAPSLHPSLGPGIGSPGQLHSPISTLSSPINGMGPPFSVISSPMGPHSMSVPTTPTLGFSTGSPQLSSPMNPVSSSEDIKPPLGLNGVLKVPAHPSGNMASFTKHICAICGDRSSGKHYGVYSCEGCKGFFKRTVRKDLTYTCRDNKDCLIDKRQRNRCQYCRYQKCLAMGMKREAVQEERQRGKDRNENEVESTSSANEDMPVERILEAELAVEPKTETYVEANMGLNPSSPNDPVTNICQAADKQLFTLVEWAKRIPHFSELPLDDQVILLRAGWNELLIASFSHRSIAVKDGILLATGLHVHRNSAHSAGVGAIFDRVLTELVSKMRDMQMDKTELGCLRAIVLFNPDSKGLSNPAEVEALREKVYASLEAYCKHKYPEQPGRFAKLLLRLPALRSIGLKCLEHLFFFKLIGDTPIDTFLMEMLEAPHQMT
# Sequence of human Thyroid Receptor alpha (THRa1), THRA (gene 7067) (P10827 whole entry, looked up, the tested form may be a part): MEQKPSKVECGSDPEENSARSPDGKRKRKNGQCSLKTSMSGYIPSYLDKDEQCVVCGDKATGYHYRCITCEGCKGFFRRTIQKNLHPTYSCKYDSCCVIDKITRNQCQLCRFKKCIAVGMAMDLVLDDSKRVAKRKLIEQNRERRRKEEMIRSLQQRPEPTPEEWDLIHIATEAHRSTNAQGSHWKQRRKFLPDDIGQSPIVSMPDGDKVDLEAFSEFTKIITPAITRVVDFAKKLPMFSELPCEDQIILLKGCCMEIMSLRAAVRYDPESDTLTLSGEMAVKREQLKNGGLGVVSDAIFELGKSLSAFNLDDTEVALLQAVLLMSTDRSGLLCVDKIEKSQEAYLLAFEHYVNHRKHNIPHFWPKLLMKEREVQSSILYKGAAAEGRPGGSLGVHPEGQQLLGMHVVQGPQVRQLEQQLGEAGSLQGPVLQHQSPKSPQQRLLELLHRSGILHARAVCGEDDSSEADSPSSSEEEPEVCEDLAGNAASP
# Sequence of E-selectin (Homo sapiens) (P16581 whole entry, looked up): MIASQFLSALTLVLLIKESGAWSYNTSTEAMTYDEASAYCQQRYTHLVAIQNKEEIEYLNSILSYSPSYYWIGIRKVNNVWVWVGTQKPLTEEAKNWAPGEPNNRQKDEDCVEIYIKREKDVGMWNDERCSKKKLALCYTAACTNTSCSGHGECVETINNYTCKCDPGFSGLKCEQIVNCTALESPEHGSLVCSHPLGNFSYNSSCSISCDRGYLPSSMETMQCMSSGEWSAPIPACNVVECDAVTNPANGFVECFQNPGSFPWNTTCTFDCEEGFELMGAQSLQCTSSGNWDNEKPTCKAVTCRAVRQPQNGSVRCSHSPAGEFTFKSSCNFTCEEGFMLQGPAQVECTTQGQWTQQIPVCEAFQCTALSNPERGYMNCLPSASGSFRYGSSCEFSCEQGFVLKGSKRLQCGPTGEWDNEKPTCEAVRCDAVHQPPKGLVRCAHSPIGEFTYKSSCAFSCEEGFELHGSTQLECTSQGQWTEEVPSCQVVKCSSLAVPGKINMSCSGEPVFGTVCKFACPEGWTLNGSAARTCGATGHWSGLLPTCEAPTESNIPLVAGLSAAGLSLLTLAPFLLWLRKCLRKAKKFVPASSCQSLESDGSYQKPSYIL
# Sequence of human Retinoid X Receptor beta (RXRb), RXRB (gene 6257) (P28702 whole entry, looked up, the tested form may be a part): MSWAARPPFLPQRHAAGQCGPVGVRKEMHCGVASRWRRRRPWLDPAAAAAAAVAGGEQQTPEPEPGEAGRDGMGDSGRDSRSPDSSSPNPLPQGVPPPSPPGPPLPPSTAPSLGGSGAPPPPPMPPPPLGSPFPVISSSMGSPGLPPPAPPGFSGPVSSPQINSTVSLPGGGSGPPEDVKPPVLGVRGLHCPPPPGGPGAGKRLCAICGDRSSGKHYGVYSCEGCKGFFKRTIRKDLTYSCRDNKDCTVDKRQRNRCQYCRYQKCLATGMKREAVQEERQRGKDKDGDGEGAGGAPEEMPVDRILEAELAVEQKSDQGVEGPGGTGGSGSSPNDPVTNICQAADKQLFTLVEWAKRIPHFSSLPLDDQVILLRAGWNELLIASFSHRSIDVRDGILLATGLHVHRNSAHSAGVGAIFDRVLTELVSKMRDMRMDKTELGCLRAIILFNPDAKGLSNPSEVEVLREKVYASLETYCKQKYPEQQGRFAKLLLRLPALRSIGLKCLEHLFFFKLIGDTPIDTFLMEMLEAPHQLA
structure (smiles),measurement,setting,value
CCCCCC(C)OC(=O)COc1ccc(Cl)c2cccnc12 (stereo not given),outcome,[1],inactive
same,outcome,[2],inactive
Clc1ccc2c(Cl)ccnc2c1,outcome,[1],inactive
same,outcome,[2],inactive
C=CCOCC(CO)(CO)CO,outcome,[1],inactive
same,outcome,[2],inactive
CCCCCCCCCCCC(=O)O,outcome,[1],inactive
same,outcome,[2],inactive
same,outcome,[3],inactive
CCCCCCc1ccc(N)cc1,outcome,[1],inactive
same,outcome,[2],inactive
same,outcome,[3],inactive
CC1=CC(=O)c2ccccc2C1=O,outcome,[1],inactive
same,outcome,[2],inactive
Cc1ccc(S(=O)(=O)O)cc1,outcome,[1],inactive
same,outcome,[2],inactive
same,outcome,[3],inactive
Cc1cc(=O)oc2cc(O)ccc12,outcome,[1],inactive
same,outcome,[2],inactive
CCCCCCCCC1CCC(=O)O1 (stereo not given),outcome,[1],inactive
same,outcome,[2],inactive
same,outcome,[3],inactive
C[C@]12CC[C@@H]3c4ccc(O)cc4CC[C@H]3[C@@H]1CC[C@@H]2OC(=O)CCC1CCCC1,outcome,[1],inactive
same,AC50,[2],169 µM (active)
Cc1cc(C(C)(C)C)c(O)c(C(C)(C)C)c1,AC50,[1],15.6 µM (active) and 865 nM (active)
same,AC50,[2],918 nM (active) and 88 nM (active)
O=C(F)C(F)(F)C(F)(F)C(F)(F)C(F)F,outcome,[1],inactive
same,outcome,[2],inactive
CC(=O)Nc1ccc(S(N)(=O)=O)cc1,outcome,[1],inactive
same,outcome,[2],inactive
O=CC(F)(F)C(F)(F)C(F)(F)F,outcome,[1],inactive
same,outcome,[2],inactive
same,outcome,[3],inactive
CC(C)[C@@H]1CC[C@@H](C)C[C@H]1O,outcome,[1],inactive
same,outcome,[2],inactive
same,outcome,[3],inactive
CC(C)(C)c1ccc(O)c(O)c1,outcome,[1],inactive
same,AC50,[2],38.8 µM (active) and 44.5 µM (active) and 27.8 µM (active)
same,outcome,[2],inactive
same,AC50,[3],34.1 µM (active)
same,outcome,[3],inactive
same,AC50,[4],3.97 µM (active)
same,AC50,[5],20 µM (active)
same,outcome,[6],inactive
same,AC50,[7],5.58 µM (active)
same,AC50,[8],5.3 µM (active)
same,outcome,[9],inactive
O=C(O)CCC(F)(F)C(F)(F)C(F)(F)C(F)(F)C(F)(F)C(F)(F)F,outcome,[1],inactive
same,AC50,[2],51.1 µM (active)
same,outcome,[3],inactive
same,outcome,[4],inactive
same,outcome,[5],inactive
same,outcome,[6],inactive
same,outcome,[7],inactive
same,outcome,[8],inactive
same,outcome,[9],inactive
C=CC(=O)OCCC(F)(F)C(F)(F)C(F)(F)C(F)(F)C(F)(F)C(F)(F)C(F)(F)C(F)(F)F,outcome,[1],inactive
same,outcome,[2],inactive
same,outcome,[3],inactive
same,outcome,[4],inactive
same,outcome,[5],inactive
same,outcome,[6],inactive
same,outcome,[7],inactive
same,outcome,[8],inactive
same,outcome,[9],inactive
Cc1cccc2c1ccc1ccccc12,outcome,[1],inactive
same,AC50,[2],22.6 µM (active)
same,outcome,[3],inactive
same,outcome,[4],inactive
same,AC50,[5],5.56 µM (active)
same,outcome,[6],inactive
same,outcome,[7],inactive
same,AC50,[8],20 µM (active)
same,outcome,[9],inactive
O=C(O)C(=O)O,outcome,[1],inactive
same,outcome,[2],inactive
Oc1cccc2c(O)cccc12,outcome,[1],inactive
same,outcome,[2],inactive
same,outcome,[3],inactive
COC(=O)C(F)(F)C(F)(F)C(F)(F)F,outcome,[3],inactive
CCC(C)c1ccccc1O (stereo not given),AC50,[2],72.8 µM (active)
same,outcome,[4],inactive
same,outcome,[5],inactive
same,outcome,[6],inactive
same,outcome,[7],inactive
same,outcome,[8],inactive
same,outcome,[9],inactive
CCOC(=O)CN[C@@H](C(=O)N1CC[C@H]1C(=O)NCc1ccc(/C(N)=N/O)cc1)C1CCCCC1,AC50,[2],1.42 µM (active)
same,outcome,[4],inactive
same,outcome,[5],inactive
same,outcome,[6],inactive
same,outcome,[7],inactive
same,outcome,[8],inactive
same,outcome,[9],inactive
C=C(c1ccc(C(=O)O)cc1)c1cc2c(cc1C)C(C)(C)CCC2(C)C,outcome,[3],inactive
NNc1nc(-c2ccc([N+](=O)[O-])cc2)cs1,AC50,[3],48.5 µM (active)
O=C(c1cc(O)c(O)c(O)c1)c1ccc(O)c(O)c1O,outcome,[3],inactive
O=C(CC(=O)C(F)(F)C(F)(F)C(F)(F)F)c1cccs1,outcome,[2],inactive
same,outcome,[3],inactive
same,AC50,[4],51.4 µM (active) and 52.5 µM (active)
same,AC50,[5],29.5 µM (active) and 28.9 µM (active)
same,AC50,[6],40 µM (active) and 41.2 µM (active)
same,AC50,[7],23.5 µM (active) and 29.1 µM (active)
same,AC50,[8],24.1 µM (active) and 24.6 µM (active)
same,AC50,[9],15.8 µM (active) and 17.3 µM (active)
CCOCCOCC,outcome,[3],inactive
CCc1cccc(CC)c1NC(=O)C(=O)O,outcome,[3],inactive
CCCCC(CC)C(=O)O (stereo not given),outcome,[2],inactive
same,outcome,[4],inactive
same,outcome,[5],inactive
same,outcome,[6],inactive
same,outcome,[7],inactive
same,outcome,[8],inactive
same,outcome,[9],inactive
Cc1ccc(N=Nc2c(O)ccc3ccccc23)c(C)c1,outcome,[2],inactive
same,outcome,[4],inactive
same,outcome,[5],inactive
same,outcome,[6],inactive
same,outcome,[7],inactive
same,AC50,[8],14.8 µM (active)
same,outcome,[9],inactive
Nc1cc(Cl)c(-c2cc(Cl)c(N)cc2Cl)cc1Cl,outcome,[3],inactive
O=C1NS(=O)(=O)c2ccccc21,outcome,[2],inactive
same,outcome,[4],inactive
same,outcome,[5],inactive
same,outcome,[6],inactive
same,outcome,[7],inactive
same,outcome,[8],inactive
same,outcome,[9],inactive
CCCCCCCCCCCCOS(=O)(=O)O,outcome,[4],inactive
same,outcome,[5],inactive
same,outcome,[6],inactive
same,outcome,[7],inactive
same,outcome,[8],inactive
same,outcome,[9],inactive
CS(=O)(=O)c1ccc([C@@H](CC2CCCC2)C(=O)Nc2cnccn2)cc1Cl,outcome,[2],inactive
same,outcome,[4],inactive
same,outcome,[5],inactive
same,outcome,[6],inactive
same,outcome,[7],inactive
same,outcome,[8],inactive
same,outcome,[9],inactive
NC(C(F)(F)F)C(F)(F)F,outcome,[3],inactive
O=C1Cc2ccccc2N1c1c(Cl)cccc1Cl,outcome,[2],inactive
same,outcome,[3],inactive
